Screening data from PubChem BioAssay.
DUX4 txn inh = DUX4-mediated transcription inhibition. activity change, negative = inhibition, % (test concentration not listed). 293T-iDUX4 ZSCAN4-Gaussia luciferase reporter, 24 h; stronger effect = lower value. 37,000 compounds, 0.8% hits. AID 1224904;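 active = mean inhibition of at least 10% in the main channel, exceeding the control channel by a set limit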
Large screens that a line does not name were inactive. Only a selection was taken, and hits are over-represented in it overall.

O=C([C@H]1N[C@H]2c3cccc(=O)n3C[C@H]2[C@@H]1CO)N1CCCCC1	none
COC(=O)[C@@H]1[C@@H](CO)[C@@H]2Cn3c(ccc(-c4cncnc4)c3=O)[C@H]1N2S(=O)(=O)c1ccccc1C	DUX4 txn inh -16.5
COC(=O)[C@H]1[C@H](CO)[C@H]2Cn3c(ccc(-c4cccnc4)c3=O)[C@@H]1N2S(=O)(=O)c1ccccc1C	none
COC(=O)[C@@H]1[C@@H](CO)[C@@H]2Cn3c(ccc(C4=CCCCC4)c3=O)[C@H]1N2C(=O)NC(C)C	none
O=C(Cc1ccccc1)N1CC2(C1)[C@@H](c1ccccc1)[C@H](CO)N2Cc1cccc(F)c1	none
O=C(Cc1ccncc1)N1CCCCN2[C@H](CO)[C@@H](c3ccc(C#Cc4ccccc4F)cc3)[C@H]2C1	DUX4 txn inh -27.9
COC(=O)[C@@H]1[C@@H](CO)[C@@H]2Cn3c(ccc(-c4cccnc4)c3=O)[C@H]1N2S(=O)(=O)c1ccccc1C	none
COC(=O)[C@H]1[C@H](CO)[C@H]2Cn3c(ccc(-c4ccccc4)c3=O)[C@@H]1N2C(=O)c1ccccc1F	none
O=C(Cc1ccncc1)N1CCCCN2[C@@H](CO)[C@@H](c3ccc(-c4ccncc4)cc3)[C@@H]2C1	none
O=C(Cc1ccncc1)N1CCCCN2[C@H](CO)[C@H](c3ccc(-c4ccncc4)cc3)[C@@H]2C1	none
